YB-1 expression: YB-1 expression inhibition. U2OS, qRT-PCR YB-1 vs CDIP delta delta Cp, 16 h; hits give high values; zero = DMSO, each unit about twofold. delta delta Cp (YB-1 minus CDIP) (no concentration beside the values). 0.37% of 30,000 active;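 active means delta delta Cp rounded down to an integer at or above 3, about 3 SD of DMSO wells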;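 further: higher means less YB-1 transcript or more CDIP transcript relative to DMSO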
ROS inducer: inducers of reactive oxygen species in cancer cells | U2OS ROS induction, H2DCF-DA fluorescence | ROS induction (% of piperlongumine), % at 10 µM | 2% of 46,000 active | AID 624156; in the data active means ROS induction above about 79%, passing the limit was not always enough;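 further: 0% = DMSO vehicle median and 100% = reference compound median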
* marks the source's active call; other numbers are inactive results; . = no result given. Only some compounds are listed: those with a hit (about 2.1% of all), similar ones and a draw of the others.

SMILES | YB-1 expression | ROS inducer
Cc1ccc2c(c1)c1c(n2CCC(=O)O)C(=O)CCC1 | . | 0.7
CC1(C)CC(=O)C2=C(C1)N(c1ncn[nH]1)C(N)=C(C#N)C2c1ccsc1 (stereo unspecified) | . | 30.8
O=C(Oc1ccc(OC(=O)c2ccco2)cc1)c1ccco1 | 0.519 | -3.4
C[C@H]1CN([C@@H](C)CO)C(=O)c2cc(NC(=O)Nc3cccc4ccccc34)ccc2O[C@@H]1CN(C)C(=O)Nc1ccc(C(F)(F)F)cc1 | -0.147 | 79.8*
Cc1ccc(SCc2nccn2Cc2ccc(Cl)cc2)cc1 | . | 12.7
COc1ccc(S(=O)(=O)Nc2cccc3c2O[C@H](CN(C)Cc2ccc(Cl)c(Cl)c2)[C@H](C)CN([C@@H](C)CO)C3=O)cc1 | -0.00424 | 84.4*
O=C(O)c1cccc(S(=O)(=O)NCC2CCCO2)c1 (stereo unspecified) | . | 10.7
C[C@H](CO)N1C[C@H](C)[C@H](CN(C)Cc2ccc(F)cc2)Oc2ncc(-c3cccc(C(F)(F)F)c3)cc2C1=O | -0.374 | 77.1*
C[C@@H]1CCCCO[C@@H](CN(C)C(=O)C2CCCCC2)[C@@H](C)CN([C@H](C)CO)C(=O)c2cc(NS(=O)(=O)c3ccc(Cl)cc3)ccc2O1 | 0.621 | 100.9*
O=c1c(Cl)c(N2CCCCC2)cnn1-c1ccccc1 | . | -18.5
Cc1ccc(S[C@]2(C(=O)NC3CC3)CC(=O)N(C3CCCCC3)[C@@H]2c2ccc(CO)cc2I)cc1 | -0.0637 | 11.2
CC(=O)N1CCOc2cc(S(=O)(=O)N(C)Cc3ccccc3)ccc21 | . | -7.7
Cc1cc2nc(C)n(CCCNC(=O)NC34CC5CC(CC(C5)C3)C4)c2cc1C | . | 11.5
O=C1/C(=C/c2ccc(O)cc2)SC(=S)N1CCc1ccccc1 | -1.13 | 126.6*
C[C@H](CO)N1C[C@H](C)[C@H](CN(C)Cc2ccc(-c3ccccc3)cc2)Oc2c(NC(=O)C3CC3)cccc2C1=O | 0.0338 | 18.1
COc1ccc(S(=O)(=O)N(C)C[C@@H]2Oc3ccc(NC(=O)Nc4ccc(F)cc4)cc3CC(=O)N([C@H](C)CO)C[C@H]2C)cc1 | 0.201 | -14.4
COc1ccccc1N1CCN(C(=O)c2cnn3c(C)c(Cc4cccc(C)c4)c(C)nc23)CC1 | . | 13.5
CCOC(=O)Cn1cnc2c(nnn2-c2ccc(C)cc2)c1=O | . | -7.0
COc1ccc(-c2c(C)nn3c(N4CCC(C)CC4)cc(C)nc23)cc1OC | . | 92.7*
Cc1cc(C)cc(-n2c(SCC(=O)NCc3ccc(F)cc3)nc3c(c2=O)SCC3)c1 | . | 1.9
CC12C=CC(=O)C=C1CCC1C2=CCC2(C)C1CC[C@@H]2C(=O)CN1CCN(c2cc(N3CCCC3)nc(N3CCCC3)n2)CC1 (stereo partly specified) | -0.238 | 174.1*
C[C@@H]1CN([C@H](C)CO)C(=O)Cc2cc(NS(=O)(=O)c3ccccc3)ccc2O[C@H]1CN(C)C(=O)Nc1cccc2ccccc12 | 0.126 | 97.6*
C[C@H]1CN([C@@H](C)CO)C(=O)c2cc(NS(=O)(=O)c3ccc(Cl)cc3)ccc2O[C@@H]1CN(C)Cc1ccc(C(F)(F)F)cc1 | 0.227 | 80.6*
Cc1ccc(Oc2ncccc2NC(=O)Nc2ccccc2)c2c1CCC2 | . | 9.4
O=C1N=c2ccccc2=N/C1=N\C(=S)Nc1ccccc1 | -0.248 | 3.0
SMILES | YB-1 expression | ROS inducer
CC1CCN(C(=O)c2scc3c2CCCC3)CC1 | . | -8.8
O=C(O)CCC(=O)N1N=C(c2c(-c3ccccc3)c3cc(Cl)ccc3[nH]c2=O)CC1c1ccccc1 (stereo unspecified) | . | -6.6
Cc1noc(C)c1NC(=O)N(C)C[C@@H]1Oc2c(NC(=O)Nc3ccc4c(c3)OCO4)cccc2C(=O)N([C@@H](C)CO)C[C@H]1C | -0.0374 | 115.5*
COc1ccc(-c2cc(C(F)F)n3ncc(C(=O)Nc4cccc(S(=O)(=O)N5CCOCC5)c4)c3n2)cc1 | . | 132.6*
c1ccc2c(c1)NC(c1ccc3c(c1)OCO3)S2 (stereo unspecified) | . | -11.2
Cc1nc2ccccc2c(=O)n1NCc1ccccc1Br | . | 4.0
C[C@H]1CN([C@@H](C)CO)C(=O)c2cccc(NC(=O)c3ccc(-c4nccs4)cc3)c2O[C@H]1CN(C)Cc1ccc(Oc2ccccc2)cc1 | 0.189 | 37.7
CS(=O)(=O)Nc1ccc(S(=O)(=O)NCC2CCCO2)cc1 (stereo unspecified) | . | 95.7*
CSc1nc(O)cc(=O)[nH]1 | -0.172 | 5.3
COc1cccc(NC(=O)c2oc3ccc(S(=O)(=O)N4CC(C)CC(C)C4)cc3c2C)c1 (stereo unspecified) | . | 11.9
O=C(CN1C(=O)C(c2ccccc2)=NC12CCCC2)Nc1ccccc1 | . | 8.8
CNC[C@@H]1Oc2ccc(NC(=O)CCN3CCOCC3)cc2CC(=O)N([C@@H](C)CO)C[C@@H]1C | 0.185 | -7.9
C[C@@H]1CCCCO[C@@H](CN(C)C(=O)Nc2ccccc2)[C@@H](C)CN([C@H](C)CO)C(=O)c2cc(NS(=O)(=O)c3ccccc3)ccc2O1 | -0.957 | 2.4
C[C@H]1CN([C@@H](C)CO)C(=O)c2cccc(NC(=O)c3cnccn3)c2O[C@@H]1CN(C)Cc1ccc(-c2ccccc2)cc1 | -0.216 | 118.3*
COc1ccc(C2CC(=O)c3cnc(NCCc4ccccc4)nc3C2)cc1 (stereo unspecified) | . | 29.2
O=C(Cn1c2ccccc2c2cn[nH]c(=O)c21)NCCC1=CCCCC1 | . | -3.8
C=C1C(=O)O[C@@H]2/C=C(\CO)CCC/C(C)=C/[C@H](O)C12 (stereo partly specified) | -0.27 | 45.4
CO[C@H]1C[C@@H]2CC[C@@H](C)[C@@](O)(O2)C(=O)C(=O)N2CCCC[C@H]2C(=O)O[C@H]([C@H](C)C[C@@H]2CC[C@@H](O)[C@H](OC)C2)CC(=O)[C@H](C)/C=C(\C)[C@@H](O)[C@@H](OC)C(=O)[C@H](C)C[C@H](C)/C=C/C=C/C=C\1C | 1.05 | 98.4*
CCOC(=O)c1ccc(N2CCN(c3ccccc3F)CC2)c(NC(=O)Nc2ccc(CC)cc2)c1 | . | -2.4
COc1ccc(NC(=O)CSc2nc3scc(C)c3c(=O)[nH]2)cc1 | . | 90.9*
O=C(NCc1cccs1)c1ccc2c(c1)N(Cc1ccccc1)C(=O)c1ccccc1S2 | . | 11.8
Cc1ccc(S[C@]2(C(=O)NC(C)C)CC(=O)N(C3CCCCC3)[C@@H]2c2ccc(CO)cc2I)cc1 | 0.111 | 200.5*
O=C(CCCSc1nc2ccc(Cl)cc2s1)c1ccc(F)cc1 | . | 6.3
C[C@@H]1CN([C@H](C)CO)C(=O)Cc2cc(NS(=O)(=O)c3ccc(Cl)cc3)ccc2O[C@@H]1CN(C)Cc1ccc(C(F)(F)F)cc1 | -0.0382 | 2.2
CCOC(=O)Nc1cccc2nsnc12 | . | -7.1
O=C(Nc1cccc(F)c1)C1CCN(c2ncnc3c2sc2cccc(F)c23)CC1 | . | 111.3*

Screening data: PubChem BioAssay, Broad Institute
